# Shiga toxin inh = inhibitors of Shiga toxin in Vero cells; 9.2% of 290,000 active; AID 2315; inhibition, % at 38.7 µM; Vero cells, Shiga toxin protein synthesis inhibition reporter; in the data active = inhibition mostly above about 28%, no sharp cut-off; inactive = mostly below about 43%
# SARS PLpro yeast = blocks SARS-CoV papain-like protease in a yeast assay; AID 485353; Potency, µM (titrated, usually from 32.9 µM), actives largely listed as activators; S. cerevisiae expressing SARS-CoV PLpro, growth rescue; 0.19% of 330,000 active; calls by dose curve; note: nearly all actives have a fitted effect of over 55% in size
# AMA1-RON2 inh = disrupts binding of P. falciparum AMA1 to RON2. Potency, µM (doses to about 58.2 µM), usual class: inhibitors. 0.2% of 360,000 active. AlphaScreen AMA1-biotinylated RON2 peptide binding; note: nearly all actives have a fitted effect of over 45% in size
#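 AMA1 (3D7) with his tag at 25 nM final met compounds first, then biotinylated RON2 peptide at 25 nM; detection used donor plus acceptor beads, 10 µg/mL apiece, read by AlphaScreen after 30 min at room temperature.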
# AmpC inh no detg = AmpC beta-lactamase inhibition without detergent; P00811; AmpC nitrocefin hydrolysis, absorbance 480 nm, 0.0001% Triton; Potency, µM (titrated, usually from 57.1 µM), usual class: inhibitors; 0.52% of 330,000 active; note: nearly all actives have a fitted effect of over 20% in size
# Target sequence (P00811 whole entry, looked up): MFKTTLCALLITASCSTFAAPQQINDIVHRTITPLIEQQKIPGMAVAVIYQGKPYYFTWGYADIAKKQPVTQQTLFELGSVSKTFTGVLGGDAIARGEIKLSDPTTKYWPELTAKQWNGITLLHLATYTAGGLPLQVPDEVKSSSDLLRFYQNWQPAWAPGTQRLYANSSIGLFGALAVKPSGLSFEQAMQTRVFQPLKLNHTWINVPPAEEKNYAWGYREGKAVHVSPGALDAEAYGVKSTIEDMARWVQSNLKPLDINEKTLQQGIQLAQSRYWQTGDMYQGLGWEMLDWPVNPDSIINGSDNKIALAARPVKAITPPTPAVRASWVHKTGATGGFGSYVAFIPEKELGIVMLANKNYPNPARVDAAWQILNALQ
#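 20 mM phosphate pH 7.0 + 0.01% (detergent screen) or 0.0001% Triton X-100; 5.3 nM AmpC reagent; cpd preinc 15 min RT; nitrocefin (800 uM stock) to start; A480 q20 s × 4 min; Activity was normalised to no-enzyme and no-compound control wells.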
# AmpC detergent = AmpC beta-lactamase inhibition with detergent present | 0.041% of 370,000 active | P00811 | AmpC hydrolysis of nitrocefin, absorbance 480 nm, 0.01% Triton | AID 485294 | Potency, µM (doses to about 114 µM), usual class: inhibitors; note: nearly all actives have a fitted effect of over 25% in size
#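 20 mM phosphate pH 7.0 + 0.01% (detergent screen) or 0.0001% Triton X-100; 5.3 nM AmpC reagent; cpd preinc 15 min RT; nitrocefin (800 uM stock) to start; A480 q20 s × 4 min; Activity was normalised to no-enzyme and no-compound control wells.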
# CHX counter = counter-screen hit for Shiga toxin inhibitors, cycloheximide | cell reporter, cycloheximide protein synthesis inhibition counterscreen | max response, % | 12% of 300,000 active | AID 2314; in the data active = max response mostly above about 13%, no sharp cut-off; inactive = mostly below about 14%; note: read at 38.3 µM for the half of the compounds with a filed dose
# Hits are given with their value; - = inactive; ? = inconclusive; . = no result shown; + = active, no number; [ ] = another dose, or the depositor's remark. The entries come from a sample that favours hits as a whole. Unless noted, calls come from the whole dose curve; as a rule, active = well fitted curve in the direction sought with a large enough effect; inconclusive = small, poorly fitted or top-dose-only effect, or another doubt; inactive = no such curve, though single readings can be large; an effect the other way counts as inactive or inconclusive.
SMILES,Shiga toxin inh,SARS PLpro yeast,AMA1-RON2 inh,AmpC inh no detg,AmpC detergent,CHX counter
CCS(=O)(=O)Nc1cccc(C2=NN(S(C)(=O)=O)C(c3ccccc3)C2)c1 (stereo not given),-,-,-,-,-,-
COc1ccc(NC(=S)N2CCCCCC2)cc1OC,-,-,-,-,-,-
Cc1c(NC(=O)CSc2nc3c(cnn3-c3ccccc3)c(=O)[nH]2)c(=O)n(-c2ccccc2)n1C,-,-,-[2.32 µM],-,?,-
Cc1ccc(C2/C(=C(\O)c3ccc4c(c3)OCCO4)C(=O)C(=O)N2CCCN(C)C)o1 (stereo not given),-,-,.,-,-,18.8
O=C(Oc1cccc(NC(=O)c2ccco2)c1)c1cccc(S(=O)(=O)N2CCCC2)c1,-,-,-,-,?,18
COc1ccc(-n2nnc3c(SCC(=O)NCc4ccco4)ncnc32)cc1,-,-,-,-,-,19.1
CCOC(=O)c1nn(-c2ccc3ccccc3c2)cc1O,108,-,-,-,-,39
COC(c1ccccc1)c1nnc(CCC(=O)N(C)CCCC2CCCC2)o1 (stereo not given),46.3,-,-,-,-,26.9
CSc1ccc(-c2nc3cccc(C)n3c2Nc2ccc(Cl)cc2)cc1,.,.,.,.,-,.
COc1ccc(NC(C)c2ccccc2)cc1 (stereo not given),84.1,-,-,-,-,35.3
O=C(NCc1cccs1)c1cc(-c2cccs2)on1,87,-,-,-,-,41
N#Cc1ccccc1OCCN1C(=O)c2ccccc2C1=O,86,-,-,-,-,40
Clc1ccc(-c2cnc3ccccc3n2)cc1,67.0,-,-,-,-,66.9
Cc1ccc(C2(CCNS(=O)(=O)c3ccc(C)cc3)CCOC(C(C)C)C2)cc1 (stereo not given),-,-,-,-,-,-
Cc1ccccc1-c1csc(C(C)(O)c2cccnc2)n1 (stereo not given),.,.,-,.,.,.
COc1ccc(-c2cc(C(=O)NC3CCCC3)c3ccccc3n2)cc1OC,.,.,-,.,.,.
O=C(Nc1ccc(Nc2ccccc2)cc1)c1ccc(Br)cc1,-,?,-,-,?,-
Cn1ccnc1SCC(=O)Nc1sccc1C#N,-,-,-,-,?,10.9
COC(=O)c1ccc(N=NNc2cccc(Br)c2)cc1,74,-,-,-,?,63
O=C1[C@@H]2Cc3c([nH]c4ccccc34)C(c3ccccc3)N2C(=O)CN1CCO (stereo not given in full),-,-,-,-,-,-
O=C(CCl)Nc1cc(-c2ccccc2)nn1-c1ccccc1,-,-,-,-,-,28
Nc1ncnc(N2CCOCC2)n1,.,.,-,.,.,.
N#C/C(=C(/O)COC(=O)Cc1c[nH]c2ccccc12)c1nc2ccccc2[nH]1,65,-,-,-,-,14
Cc1nn(Cc2nnc(SCC(=O)Nc3cccc(C(F)(F)F)c3)n2C)c(C)c1[N+](=O)[O-],-,-,-,-,-,-
C=C(C)C1Cc2cc3ccc(=O)oc3cc2O1 (stereo not given),-,-,-,-,-,16
SMILES,Shiga toxin inh,SARS PLpro yeast,AMA1-RON2 inh,AmpC inh no detg,AmpC detergent,CHX counter
CC(NC(=O)c1cnccn1)c1ccc(S(N)(=O)=O)cc1 (stereo not given),-,-,-,-,-,-
O=C(O)[C@H](Cc1ccccc1)N1Cc2ccccc2C1=O,-,-,-,-,?,-
CCN(CC)c1nc2c3c(nc4c(c3c1C#N)CC(=O)N4c1ccc(Cl)cc1)NC(C)=N2,-,-,-,-,-,-
O=C(O)CCC(=O)N1CC=C(c2ccccc2)CC1,79,-,-,-,-,50
COc1ccc(CCNC(=O)c2nc3ncccn3n2)cc1OC,-,-,-,-,-,-
CCn1cc(SCC(=O)NCC2CCCO2)c2ccccc21 (stereo not given),-,-,-,-,-,6.6
O=c1cc(CCl)[nH]c2nc3ccccc3n12,-,-,-,-,-,-
O=C(NCC(c1ccco1)N1CCCCC1)c1cc2c(s1)CCCC2 (stereo not given),.,-,-,-,-,.
COc1ccc(NC(=O)CSc2nccn2Cc2ccccc2)cc1,164,-,-,-,-,53
Cc1cccc(NC(=S)Nc2ccc(N3CCOCC3)cc2)c1C,-,-,-,-,-,12.9
CCCCCC(C)NC(=O)CN1C(=O)NC(C)(c2ccc3ccccc3c2)C1=O (stereo not given),-,-,-,-,-,-
COc1ccc(CNc2ccc3c(c2)ncn3-c2ccccc2OC)cc1,-,-,?,-,-,-
CC(C)[C@H](NC(=O)c1ccccc1)C(=O)OCc1nnc(-c2ccccc2)o1,-,-,-,-,-,-
O=C(O)CC1S/C(=N\N=C2CCCCCCC2)N(c2ccccc2)C1=O (stereo not given),-,-,-,-,-,-
N#Cc1ccccc1CSc1nnc(-c2ccc(Br)cc2)o1,.,.,.,.,-,.
O=C(Nc1cccc(NC(=O)c2ccc3c(c2)OCO3)c1)c1ccccc1,-,-,-,?,-,23.5
O=C(Nc1cccc(O)c1)c1ccc(Br)cc1,69.4,-,-,-,-,45.1
COc1cccc(/C(O)=C2/C(=O)C(=O)N(Cc3ccco3)C2c2ccncc2)c1 (stereo not given),-,-,-,-,-,-
O=C(Cc1cccs1)N/N=C/c1ccccn1,39,-,-,-,-,27
CCCCOc1ccc(C(=O)N2CCCCCC2)cc1,+,-,-,-,-,28
COc1ccc(C2C(C(C)=O)=C(O)C(=O)N2CCN(C)C)cc1OC (stereo not given),-,-,.,-,-,-
COc1ccc(/C=N/NC(=O)Cc2ccc(Cl)cc2)cc1OC,-,-,-,-,?,-
CC(C)OCCCNC(=S)Nc1ccc2nc3n(c(=O)c2c1)CCCCC3,-,-,-,-,-,-
N=c1c(S(=O)(=O)c2ccccc2)cc2c(=O)n3ccccc3nc2n1Cc1ccco1,-,-,-,-,?,-
O=C(NCCCn1ccnc1)c1cc2ccccc2oc1=O,-,-,-[11.6 µM],-,-,13.4
SMILES,Shiga toxin inh,SARS PLpro yeast,AMA1-RON2 inh,AmpC inh no detg,AmpC detergent,CHX counter
COc1ccc(/C=N/N2CCN(c3ccccc3OC)CC2)cc1OC,-,-,-,-,-,17
COc1ccc(-n2nc(C(=O)NCC(=O)N3CCCCC3)c3ccccc3c2=O)c(OC)c1,-,-,-,-,-,18
O=C(CSc1nc2ccccc2s1)NCCCN1CCOCC1,-,-,-,-,-,-
COC(=O)c1cccc(NC(=O)CCc2cc(OC)c(OC)c(OC)c2)c1,-,-,-,-,-,-
Cc1cc(C(=O)Nc2ccc3[nH]ccc3c2)no1,74.2,-,-,-,-,45.7
CN(C)c1ccc(/C=C(\C#N)C(=O)NCc2ccco2)cc1,85,-,.,-,?,50
Cc1nc2cc(-c3cccc(F)c3)nn2c(N2CCN(C(=O)c3ccco3)CC2)c1C,94.2,-,-,-,-,60.5

# Bioassay records: PubChem, National Center for Advancing Translational Sciences (NCATS)
